From PubChem BioAssay AID1565 (Sanford-Burnham Center for Chemical Genomics, 2009)
Screen size: about 290,000 compounds; about 3,200 (1.1%) were called active. The sample holds actives, similar compounds and a random draw of the others, so the mix is not that of the screen. Cut-off read from the data, not from the text of the source: active = inhibition above about 60%; inactive = the rest.

The compounds below were run against Phosphoethanolamine/phosphocholine phosphatase (Homo sapiens) (UniProt Q8TCT1) (assay: PubChem AID 1565). Conditions: recombinant PHOSPHO1, absorbance phosphatase assay; at 13.3 µM; hits give high values.
Sequence of Phosphoethanolamine/phosphocholine phosphatase (Homo sapiens) (Q8TCT1 whole entry, looked up): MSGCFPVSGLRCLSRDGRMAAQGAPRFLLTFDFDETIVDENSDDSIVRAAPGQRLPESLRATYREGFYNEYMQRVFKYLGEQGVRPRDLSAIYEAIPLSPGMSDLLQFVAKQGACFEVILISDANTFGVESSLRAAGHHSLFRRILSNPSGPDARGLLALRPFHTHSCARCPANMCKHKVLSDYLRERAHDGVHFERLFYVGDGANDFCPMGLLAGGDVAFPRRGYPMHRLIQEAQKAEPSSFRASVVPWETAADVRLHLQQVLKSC

inhibition, active:
O=C(CSc1nnc(-c2cccnc2)n1Cc1ccco1)c1ccc(Cl)cc1 79.6%, O=C(Cn1nnc2ccccc2c1=O)NCc1ccc(Cl)cc1 62.9%, O=C(NNC(=S)NC(=O)c1cn(-c2ccccc2)nc1-c1ccccc1)c1ccncc1 80.9%, Cc1ccc(S(=O)(=O)C(C#N)c2nc3ccccc3nc2N2CCCC2)cc1C (stereo unspecified) 95.8%, Cc1cccc(-n2c(N)c(C(=O)N3CCN(C)CC3)sc2=S)c1 83.6%, O=C(Nc1ccc(Cl)c(Cl)c1)N1CC=C(c2ccccc2)CC1 61.1%, O=C(CSc1nnc2scc(-c3ccc(F)cc3)n12)NCc1ccco1 67.4%, CCN(CC(=O)NCc1cccs1)C(=O)c1cccc(S(=O)(=O)Nc2ccccc2OC)c1 60.6%, CSc1ccc(CNC(=O)c2ccc(NC(=O)C3=CSCCO3)cc2)cc1 69%, COc1ccc(OC)c(C(C)NC(=S)Nc2ccc(S(=O)(=O)Nc3ncccn3)cc2)c1 (stereo unspecified) 62.4%, CC1(C)Oc2ccc3ccc(=O)oc3c2/C(=C/NCCO)C1=O 87%, CCOC(=O)c1sc(=S)n2c1[nH]c(=O)c1ccc(C(=O)OC)cc12 98.7%, COc1cc(/C=N/n2c(C)n[nH]c2=S)ccc1OCc1ccccc1 69.1%, Cc1ccc(OCC(=O)N/N=C\c2ccco2)c(C)c1 61.1%, Cn1c(-c2ccc(F)cc2)cnc1SCC(=O)NCc1ccco1 65.2%, COc1ccc(CNC(=O)C(C)n2nc(C)c3c(C)n(-c4ccccc4)nc3c2=O)c(OC)c1 (stereo unspecified) 64.7%, COc1ccccc1C(=O)OCC(=O)NCCNC(=O)COC(=O)c1ccccc1OC 70.6%

inhibition, inactive:
Cc1ccc(NC(=O)CCNS(=O)(=O)c2ccc3c(c2)oc(=O)n3C)cc1C -21.8%, O=C(O)c1[nH]c2ccccc2c1C(c1cccc(O)c1)c1c(C(=O)O)[nH]c2ccccc12 14.1%, COc1cccc2cc(C(N)=O)/c(=N\NC(=O)c3ccccc3)oc12 43.7%, Cc1noc(C)c1CSCC(=O)N(CCC(C)C)c1c(N)n(Cc2ccccc2)c(=O)[nH]c1=O 9.8%, CCCCn1c(=S)[nH]c2ccccc2c1=O -12.1%, Cc1ccc(NC(=O)CCC(=O)N/N=C/c2ccco2)c(C)c1 -4.9%, CC1CC(C)CN(c2ccc(S(=O)(=O)N3CCOCC3)cc2)C1 (stereo unspecified) 33.4%, COc1ccc(-c2nnc(SCC(=O)c3cccs3)o2)c(OC)c1 28.9%, O=C(Nc1ccc(C(=O)O)cc1)/C(=C\c1ccccc1)NC(=O)c1ccc(Br)cc1 25%, Cc1cc(=O)n2nc(N3CCCC(C(=O)NCc4ccc(Cl)cc4)C3)sc2n1 (stereo unspecified) 27.6%, O=C(NCc1ccccc1)c1onc(CSc2nc3ccccc3[nH]2)c1C(=O)NCc1ccccc1 15.1%, Cc1cc(C(=O)CSc2nc(N)cc(=O)[nH]2)c(C)n1Cc1ccco1 14.9%, O=C(CC(c1ccccc1)c1ccccc1)NCC(O)c1ccc([N+](=O)[O-])cc1 (stereo unspecified) 12%, Cc1cc(N2CCN(S(=O)(=O)c3ccc(C)c(C)c3)CC2)c2ccccc2n1 -5.3%, O=C(/C=C/c1cccc(C(F)(F)F)c1)N1CCN(c2ccccn2)CC1 23.3%, CCOC(=O)C1(CCOC)CCN(Cc2cc3ccccc3s2)CC1 3.1%, O=C(N/N=C\c1cccnc1)c1cc(-c2ccccc2)nc2c(Cl)cccc12 9%, Nc1nnc(SCn2nnc3ccccc3c2=O)s1 16.1%, Cc1cc(=O)oc2c3c(cc(OCC(=O)NCc4ccccn4)c12)OC(C)(C)CC3 34.3%, COc1ccc(C(=O)NC2CC2)cc1OC1CCN(Cc2ccc(SC)cc2)CC1 27.3%, NS(=O)(=O)c1ccc(NC(=O)COC(=O)c2ccc(Cl)nc2)cc1 8.4%, CC(=O)Nc1ccc(N2C(=O)CC(Sc3nccc(C)n3)C2=O)cc1 (stereo unspecified) 19.2%, Cc1ccc(S(=O)(=O)Nc2nc3ccccc3nc2N2CCc3ccccc3C2)cc1 10.5%, Cc1sc2ncn(CC(=O)NCCCC(=O)NCc3ccc(F)cc3)c(=O)c2c1C 31.9%, COc1ccc2[nH]c(C(=O)N/N=C/c3cc(OC)c(OC)c(OC)c3)cc2c1 9.8%, CC1(C)CCc2nc(SCc3ccccc3)c(C#N)cc2C1 15%, Cc1ccc(NC(=S)Nc2ccc(F)cc2)cc1 19.2%, CCCCNC(=O)c1cn(CC)c2cc(N3CCN(C(=O)c4ccco4)CC3)c(F)cc2c1=O 12.7%, O=C(O)c1cccc(N2C(=O)Nc3ccccc3N2O)c1 8.3%, O=C(c1ccc(OC2CCN(Cc3ccccn3)CC2)cc1)N1CCCCCC1 32.8%, CC(=O)c1ccc(N2Cc3ccccc3C2)cc1 29.1%, Cc1c(NC(=O)c2coc(=O)c(Br)c2)c(=O)n(-c2ccccc2)n1C -69.6%, COc1ccc(NC(=O)CSc2nnc(-c3cccs3)n2Cc2ccco2)cc1OC 19.4%, Cc1cc(C)n2nc(C(=O)NC(C)(C)C)nc2n1 27%, CC(=O)c1ccc(OCCN2CCOCC2)cc1 -11.5%, N#Cc1ccc(C2N=C(c3ccccc3)NO2)cc1 (stereo unspecified) 30.4%, Cc1nc(NC(=O)c2ccc3c(c2)OCCO3)ccc1Br 7.6%, O=c1cc(Cl)c2ccccc2n1-c1ccccc1 19.9%, O=C(CSc1nnc(CNC(=O)c2ccc(F)cc2)o1)Nc1ccc2c(c1)OCO2 -23.1%, CC(C)(C)c1ccc(SCCc2ccncc2)cc1 13.8%, CCCNC(=O)COc1coc(CN2CCN(Cc3ccccc3)CC2)cc1=O 36%, Cc1cc(NC(=O)c2ccccc2C)no1 19.1%, CCCc1ccc(OCCNC(=O)c2ccco2)cc1 41.8%, Cc1cc(C)c(SCCc2ccncc2)c(C)c1 24.1%, CC(=O)OC(COc1ccc(F)cc1)Cn1cnc2ccccc21 (stereo unspecified) 43.9%, COc1ccc(OC)c(-n2nnnc2SCC(=O)Nc2cc(C)ccc2OC)c1 -22.4%, CC1=C/C(=N\OS(=O)(=O)c2ccccc2)C=CC1=O -13.3%, COC(=O)c1ccc(COc2ccc(C#N)cc2)o1 44.1%, Cc1ccc(OCC(=O)NCCCNC(=O)c2ccco2)cc1C 16%, COc1cc(CC(=O)NCc2cccs2)cc(OC)c1OC 1%, C=CCn1c(SCC(=O)Nc2nc3ccccc3s2)nnc1-c1ccccc1O -17.5%, Cn1ccnc1SCC(=O)Nc1ccc2c(c1)OCCO2 19.8%, Oc1ccccc1-c1cc(-c2ccc(Cl)cc2)n[nH]1 19.7%, CCNC(=O)CCc1nc(-c2ccc(C)cc2)no1 12.3%, CCOC(=O)Cc1csc(NC(=O)CSc2nnc(-c3cccnc3)n2Cc2ccco2)n1 17.3%, CCOc1ccc(NC(=O)CCC(=O)NNC(=O)NC2CCCCC2)cc1 -0.6%, Cc1ccc(Nc2nc(-c3sc(NC(=O)c4ccccc4)nc3C)cs2)cc1 37.9%, COC(=O)c1ccc(NC(=O)CSc2nc(N)c(NC(=O)c3ccc(Br)o3)c(=O)[nH]2)cc1 42.8%, Cc1cc(NC(=O)Nc2c[nH]c(=O)[nH]c2=O)ccc1Br 32.6%, Cc1ccc(OCc2cc(C(=O)N(C)CCn3ccnc3C)no2)cc1C 25%, CC(C)c1ccc(S(=O)(=O)NC2CCCC2)cc1 24%, O=C(Cn1ncc2c3ccccc3n(Cc3ccccc3)c2c1=O)NCc1ccccn1 -6.3%, COc1ccccc1NC(=O)CSc1nnc(C)n1CC1CCCO1 (stereo unspecified) 2.5%, Cc1ccc(S(=O)(=O)c2nnn3c2nc(N2CCN(c4ccccn4)CC2)c2ccccc23)cc1 14.6%
